Consider 64 compounds from ChEMBL document CHEMBL3433997, “St. Jude Leishmania screening dataset” (2016).

SMILES strings stand for the structures.

Common to all, as to type: functional
The target in assay [1] is Solute carrier family 2, facilitated glucose transporter member 1 (Homo sapiens) (UniProt P11166). The experiment in a line: ST_JUDE_LEISH: Cytotoxicity at 2uM final concentration against transgenic Leishmania Mexicana promastigotes LmGLUT1 that are glucose transport deficient and complemented with the human glucose transporter GLUT1. Activity is measured by DNA content using SYBR green in vitro.

In assay [2] the target is Hexose transporter 1 (Plasmodium falciparum) (UniProt O97467). The experiment in a line: ST_JUDE_LEISH: Cytotoxicity at 2uM final concentration against transgenic Leishmania Mexicana promastigotes LmPfHT that are glucose transport deficient and complemented with the Plasmodium falciparum hexose transporter. Activity is measured by DNA content using SYBR green in vitro.

For assay [3], the target named is Glucose transporter (Leishmania mexicana) (UniProt O61059). The experiment in a line: ST_JUDE_LEISH: Cytotoxicity at 2uM final concentration against transgenic Leishmania Mexicana promastigotes LmGT2 that are glucose transport deficient and complemented with the L. Mexicana glucose transporter 2. Activity is measured by DNA content using SYBR green in vitro.

Solute carrier family 2, facilitated glucose transporter member 1 (Homo sapiens), sequence (P11166 whole entry): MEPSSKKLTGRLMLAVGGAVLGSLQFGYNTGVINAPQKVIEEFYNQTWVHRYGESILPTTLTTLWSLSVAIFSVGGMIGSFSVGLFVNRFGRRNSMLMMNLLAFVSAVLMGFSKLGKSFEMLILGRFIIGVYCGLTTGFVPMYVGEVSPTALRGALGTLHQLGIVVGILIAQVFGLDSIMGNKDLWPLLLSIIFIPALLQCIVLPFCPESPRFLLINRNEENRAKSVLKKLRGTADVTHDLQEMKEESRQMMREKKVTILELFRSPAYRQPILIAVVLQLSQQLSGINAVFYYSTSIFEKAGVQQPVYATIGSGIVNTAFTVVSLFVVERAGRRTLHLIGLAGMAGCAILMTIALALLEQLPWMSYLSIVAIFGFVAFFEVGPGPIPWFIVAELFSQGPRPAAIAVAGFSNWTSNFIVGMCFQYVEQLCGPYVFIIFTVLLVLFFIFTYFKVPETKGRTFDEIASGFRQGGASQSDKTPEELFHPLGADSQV

For the compound `CC[C@]1(C)C[C@@H](NC(=O)NC(=O)c2ccc(OC)cc2)[C@]2(C)[C@H](C)CC[C@]3(CCC(=O)[C@H]32)[C@@H](C)[C@@H]1OC(=O)NC(=O)c1ccc(OC)cc1`, the values for the inhibition in assay [1], in assay [2] and in assay [3] were 7.7%, 5.47% and 7.04%, respectively.
For `COc1ccc(-c2cncc3ccc(C(=O)NCCCn4ccnc4)nc23)cc1` the same measures were 7.45%, 8.66% and 7.3%.
Consider `O=C(NC1CCN(Cc2ccccc2)CC1)c1cc(C(=O)NC2CCN(Cc3ccccc3)CC2)cc(C(=O)NC2CCN(Cc3ccccc3)CC2)c1`, for which the inhibition in assay [1] is 5.09%; in assay [2] it was 4.78%; in assay [3], 4.94%.
Consider `Cc1ccc2[nH]c3c(NCCN(C)C)ncnc3c2c1`, for which the inhibition in assay [1] was 0.53%; in assay [2], 1.24%; in assay [3], -0.07%.
For `Cc1cccc2nc(-c3ccc(-c4ccc(NC(=O)CN5CCN(C)CC5)cc4)s3)[nH]c12` the same measures were -0.59%, -1.98% and -1.35%.
The matching figures for `COCCCNC(=O)[C@H]1CNCCN1C(=O)c1ccccc1`: 1%, 0.97% and 3.67%.
Consider `CCNc1cc(C)nc(Nc2ccccc2)n1`, for which the inhibition in assay [1] came out at 15.2%; in assay [2] it was 5.92%; in assay [3], 3.47%.
With `Cc1nn(-c2cccc(C(F)(F)F)c2)c2sc(C(=O)NC3CCN(C(C)C)CC3)cc12`, the inhibition in assay [1] is 1.73%; in assay [2] it was -1.04%; in assay [3], 1.61%.
The matching figures for `Clc1cc(Cl)c2c(c1)C(NCCCNc1nc3ccccc3[nH]1)CCO2` (configuration not stated): 18.5%, 43.3% and 28.1%.
`c1ccc(CCNc2ncnc3c2[nH]c2ccccc23)cc1`: the inhibition worked out at 3.67% in assay [1], 11.6% in assay [2] and 3.69% in assay [3].
The matching figures for `COc1cc2nc(N3CCC(CNC(=O)c4cccc5cccnc45)CC3)nc(N)c2cc1OC`: 5.61%, 4.14% and 3.91%.
As for `CC(=O)Nc1ncc(C(=O)Nc2cccc(-c3ccc(-c4nc5cccc(C)c5[nH]4)cc3)c2)s1`, the inhibition in assay [1] is 0.14%; in assay [2], 0.54%; in assay [3], 0.54%.
For `CC(=NNC(S)=NCc1ccco1)c1ccccn1`, the inhibition in assay [1] was found to be 1.7%; in assay [2] it was 1.81%; in assay [3], 1.16%.
For `O=C(/C=C/c1ccc(Cl)c(Cl)c1)NCCC(CN1CCC(c2c[nH]c3ccccc23)CC1)c1ccccc1` (configuration not stated) the same measures were 2.74%, 2.22% and 0.88%.
For `Cc1cc(N[C@@H](Cc2ccccc2)C(=O)NCc2cccs2)nc(NCCOc2ccccc2)n1` the same measures were 8.74%, 10.4% and 5.27%.
For `Fc1ccc(Nc2ccnc3cc(-c4ccc(CN5CCOCC5)o4)ccc23)c(Cl)c1`, the inhibition in assay [1] was 9.15%; in assay [2] it was 8.02%; in assay [3] it was 7.49%.
As for `Cc1cccc2nc(-c3ccc(-c4cccc(CNCC5CCCO5)c4)s3)[nH]c12` (configuration not stated), the inhibition in assay [1] was found to be 13%; in assay [2], 11.4%; in assay [3] it was 11.3%.
Regarding `CN(C)c1ccc(-c2nnc(Sc3ccc(C#N)c([N+](=O)[O-])c3)n2Cc2ccco2)cc1`, the inhibition in assay [1] was 3.82%; in assay [2], 2.83%; in assay [3], 0.63%.
For `CCN(CC)c1ccc2nc(N)nc(N)c2c1`, the inhibition was determined as 8.53% in assay [1], 16.5% in assay [2] and 7.56% in assay [3].
For `O=C(Nc1ccc(OC2CCN(Cc3ccc(F)cc3)C2)cc1)c1ccco1` (configuration not stated) the same measures were 2.22%, 2.86% and 3.15%.
The matching figures for `COc1ccc(C(=O)CCC(=O)N(Cc2ccc(-c3ccc(CNCCc4ccc(S(C)(=O)=O)cc4)cn3)cc2)C2CCN(Cc3ccccc3)CC2)cc1F`: 4.03%, 5.85% and 2.72%.
`O=S(=O)(c1ccc2cc[nH]c2c1)N1CCC[C@@H]1CCN1CCC(c2c[nH]c3cnccc23)CC1`: the inhibition turned out to be 3.4% in assay [1], 2.78% in assay [2] and 2.1% in assay [3].
The matching figures for `COc1ccc(C2=[N+]([O-])c3ccccc3C2=O)cc1`: 0.97%, 0.24% and -0.74%.
On to `CCOC(=O)C1=C(C)NC2=C(C(=O)CC(C)(C)C2)C1c1ccc(Br)cc1` (configuration not stated), for which the inhibition in assay [1] stood at 1.77%; in assay [2], 0.63%; in assay [3], 0.59%.
As for `COC(=O)c1ccc(CCCNCC(O)c2cccc(C(F)(F)F)c2)cc1` (configuration not stated), the figures for the inhibition in assay [1], in assay [2] and in assay [3] were 2.51%, 3.05% and 6.4%, respectively.
Consider `Cc1cc2nc(-c3ccc(/C=C/C(=O)NCc4ccc(Cl)c(Cl)c4)cc3)[nH]c2cc1C`, for which the inhibition in assay [1] turned out to be 8.62%; in assay [2] it was 8.06%; in assay [3], 4.96%.
On to `CNC(=O)NC1CCN(Cc2c(-c3cccs3)nc3ccccc3c2C(=O)N[C@@H](C)C2CCCCC2)CC1`, for which the inhibition is -1.53% in assay [1], 0.94% in assay [2] and -1.52% in assay [3].
For `CCc1c(CCNCCCCCCNCCc2ccc(Br)cc2)ccc(O)c1O` the same measures were -0.07%, 0.74% and 1.12%.
For `Cc1[nH]c(C)c(-c2ccc(-c3ccc(OCC(F)(F)F)cc3)nc2)c(=O)c1Cl` the same measures were 5.76%, 4.89% and 6.06%.
For `Cn1nc2ccc3ccccc3c2nc1=N` the same measures were 59.2%, 44.1% and 18.6%.
With `O=C(NCC1CC1)C1Cc2c([nH]c3ccc(Br)cc23)C2(CCN(CCc3ccccc3)CC2)N1` (configuration not stated), the inhibition in assay [1] is 1.43%; in assay [2] it was -0.28%; in assay [3] it was 1.33%.
For `O=c1ccc2ccc(F)c3c2n1CC3CN1CCC(NCc2cccc(-c3cccs3)c2)CC1` (configuration not stated) the same measures were 6.55%, 8.34% and -6.19%.
The matching figures for `c1cc2c3c(cccc3c1)NC(CCCCCCCCC1=Nc3cccc4cccc(c34)N1)=N2`: 2.66%, 1.67% and 2.28%.
As to `CCC(=C(CC)c1ccc(O)c(CNC2CCCCC2)c1)c1ccc(O)c(CNC2CCCCC2)c1`, the inhibition is 23.6% in assay [1], 8.98% in assay [2] and -1.26% in assay [3].
Turning to `COc1cc(C2CCCCC2)c(OC)cc1CC1c2cc(O)c(Cl)cc2CCN1C` (configuration not stated), the values for the inhibition in assay [1], in assay [2] and in assay [3] were 3.83%, -0.22% and 12.9%, respectively.
Turning to `COc1ccc(CN2CCC(CNCc3cccc(-c4ccccc4)c3)CC2)cc1`, the inhibition turned out to be 3.34% in assay [1], 0.46% in assay [2] and 3.8% in assay [3].
The matching figures for `CCN(CC)CCCN1CCN(C(=O)c2cccc(-c3noc(C(F)(F)F)n3)c2)CC1`: 5.54%, 4.63% and 4%.
For `COc1cccc(-c2cnc(N)c(-c3nc4ccc(F)cc4[nH]3)c2)c1` the same measures were 5.87%, 7.53% and 4.49%.
For `C=CCOC(=O)N1CCC(CNCc2ccc(-c3ccc(-c4nc5cc(C(F)(F)F)ccc5[nH]4)cc3)cc2)C1` (configuration not stated) the same measures were 3.5%, -0.38% and 1.41%.
As for `Cc1ccc(Nc2nccc(NCC(O)c3cccc(C(F)(F)F)c3)n2)cc1` (configuration not stated), the inhibition worked out at 4.66% in assay [1], 4% in assay [2] and 0.81% in assay [3].
For `Cc1cc(S(=O)(=O)N2CCCCC(c3ccc(C(F)(F)F)cc3)=N2)c(Cl)cc1Cl` the same measures were 3.58%, 4.02% and -1.4%.
For `c1cc(CN2CCCCC2)cc(-c2cccc(-c3nc4ccccc4[nH]3)c2)c1` the same measures were 1.27%, 2.94% and -0.15%.
For `CN(C)CCNCc1ccc(-c2ccc3c(Nc4ccc(Oc5ccccc5)cc4)ccnc3c2)o1` the same measures were -1.6%, -1.01% and -0.02%.
As to `O=C(/C=C/c1ccc(Cl)c(Cl)c1)NCCCCCN1CCC(CCNC(=O)/C=C/c2ccc(Cl)c(Cl)c2)CC1`, the inhibition in assay [1] was 1.63%; in assay [2], -0.93%; in assay [3], 0.87%.
The matching figures for `O=C(C=CC(=O)N1CCCCC1)NCc1ccccc1`: 2.97%, 3.29% and 2%.
The matching figures for `CC(C)N1CCN(CCCNc2c3ccccc3nc3ccccc23)CC1`: 40.1%, 58% and 19%.
For `CCCCN(CCCC)CCOc1cc2c(cc1OC)CCN2C(=O)/C=C/c1ccccc1Cl`, the inhibition in assay [1] is 1.13%; in assay [2], 1.58%; in assay [3] it was -0.32%.
The matching figures for `CCOc1ccc(C(C)NC(=O)Nc2ccccc2)cc1OCC` (configuration not stated): 4.28%, 2.66% and 2.96%.
For `CC(C)CNCc1ccc(OCc2cccc(COc3ccc(CNCC(C)C)cc3I)c2)c(I)c1` the same measures were 2.2%, 1.42% and 2.23%.
The matching figures for `O=c1cc(NCCC(CNCc2cc3ccccc3o2)NCc2cc(Br)cc(Br)c2)[nH]c2ccccc12` (configuration not stated): 0.2%, 0.33% and 2.33%.
Consider `CCOc1cc(C)ccc1C1CCN(CCCCNC(=O)c2coc(-c3ccc(Cl)cc3)c2)CC1`, for which the results for the inhibition in assay [1], in assay [2] and in assay [3] were 0.96%, 3.18% and 2.06%, respectively.
For `Cc1c[nH]c(CCNC(=O)c2cc(-c3ccc(Cl)cc3)cs2)n1`, the inhibition in assay [1] came to 2.64%; in assay [2], 0.26%; in assay [3] it was 2.79%.
Consider `CCCCOc1ccc(-c2nc3ccccc3[nH]2)cc1`, for which the values for the inhibition in assay [1], in assay [2] and in assay [3] were 9.74%, 8.64% and 2.74%, respectively.
As for `COc1nc2c(CCN3CC[C@@H](NCc4cc(C#N)c5c(c4)CCO5)[C@@H](O)C3)ccnc2cc1F`, the inhibition in assay [1] is 7.43%; in assay [2], 4.07%; in assay [3], 0.66%.
With `CC(Nc1ccc2c(c1)CCC2)C(=O)Nc1cc(C(F)(F)F)ccc1N1CCOCC1` (configuration not stated), the inhibition in assay [1] was 14.7%; in assay [2] it was 16.9%; in assay [3], 11.1%.
For `CC(C)CCN1CCC(Oc2cccc(NC(=O)c3ccc(C(F)(F)F)cc3)c2)CC1` the same measures were 1.54%, -0.13% and 1.09%.
Consider `Cc1cnc(CN(Cc2ccc(-c3ccc(CNCCc4ccc(S(C)(=O)=O)cc4)cn3)cc2)C(=O)c2nn(-c3ccccc3)nc2C)cn1`, for which the inhibition in assay [1] stood at 5.03%; in assay [2], 3.95%; in assay [3] it was 4.81%.
As for `COc1ccc(C23Oc4cc(OC)cc(OC)c4C2(O)C2(CC3c3ccccc3)SCCCS2)cc1` (configuration not stated), the inhibition in assay [1] is 0.76%; in assay [2] it was -0.16%; in assay [3] it was 1.15%.
Consider `Clc1ccc2c(N3CCCNCC3)ccnc2c1`, for which the inhibition amounted to 1.53% in assay [1], 1.07% in assay [2] and 4.48% in assay [3].
Regarding `O=C(Nc1cccc(C(F)(F)F)c1)c1ccc(S(=O)(=O)NCC2CCCN2CC2CCCCC2)cc1` (configuration not stated), the inhibition in assay [1] is 1.8%; in assay [2] it was 3.93%; in assay [3] it was -0.18%.
For the compound `O=C(N[C@H]1CCN(Cc2ccc(OCCCN3CCCCC3)cc2)C1)c1cc(Cl)cc(Cl)c1`, the inhibition in assay [1] was 1.71%; in assay [2], 7.28%; in assay [3] it was 2.29%.
For `COC(=O)c1cccc(CNCc2cccc(-c3ccc(-c4nc5cccc(C)c5[nH]4)s3)c2)c1` the same measures were 1.43%, 0.6% and 0.69%.
The matching figures for `N#Cc1cccc(NC(=O)Nc2cccc(-c3cccc(-c4nc5ccccc5[nH]4)c3)c2)c1`: 5.25%, 5.22% and 3.75%.
For `CC(CON1C(N)=NC(N)=NC1(C)C)c1ccc(Cl)cc1Cl` (configuration not stated) the same measures were 23.2%, 37.1% and 24.2%.
